The list is not random: actives were taken first. Their share in the collection is about 9%.
G9a inh: qHTS Assay for Inhibitors of Histone Lysine Methyltransferase G9a | 350,000 compounds, 8.8% hits | Potency, µM (doses to about 102 µM), inactives show top-dose activity, negative = inhibition, usual class: inhibitors | AID 504332, 2011 | G9a H3K9 monomethylation, AlphaScreen, 2 h; further: on the % scale 0 is the no-effect control and ±100 the full control effect; nearly all actives have a fitted effect of over 75% in size
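AlphaScreen detection with an anti-monomethyl H3K9 antibody quantified product after a 2 h room-temperature reaction containing 500 nM biotinylated H3K9 peptide, 20 µM SAM and 20 nM enzyme, which had been preincubated 15 min with compound.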
JMJD2A Tudor inh: qHTS Assay for Inhibitors of JMJD2A-Tudor Domain. Lysine-specific demethylase 4A (Homo sapiens), O75164. AlphaScreen JMJD2A-Tudor / H3K4me3 peptide binding. Potency, µM (highest dose often 114 µM), for the others: top-dose activity change, negative = inhibition, hits mostly inhibitors. 390,000 compounds, 4.4% hits. AID 504339, 2011; further: on the % scale 0 is the no-effect control and ±100 the full control effect; nearly all actives have a fitted effect of over 50% in size
BAZ2B inh: qHTS Assay for Inhibitors of BAZ2B; AlphaScreen BAZ2B-H3K14Ac peptide displacement; AID 504333, 2011; 360,000 compounds, 4.4% hits; Bromodomain adjacent to zinc finger domain protein 2B (Homo sapiens), Q9UIF8; Potency, µM (top dose mostly 114 µM), for inactives: at the highest dose activity change, negative = inhibition, most hits filed as inhibitors; further: on the % scale 0 is the no-effect control and ±100 the full control effect; nearly all actives have a fitted effect of over 60% in size
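Inhibition is scored as reduced AlphaScreen emission. The BAZ2B/b-H3(5-23)K14Ac complex (50 nM each) in PBS pH 7.4, 0.01% Tween-20 meets compound (up to 110 uM) for 30 min at RT before bead addition.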
12-LOX inh: Primary qHTS assay for inhibitors of human arachidonate 12S-lipoxygenase (ALOX12): Round 2 | 580,000 compounds, 1.1% hits | AID 1671190, 2021 | Potency, µM (doses to about 108 µM), for inactives: at the highest dose activity change, negative = inhibition, actives largely listed as inhibitors | Polyunsaturated fatty acid lipoxygenase ALOX12 (Homo sapiens), P18054 | purified 12hLO, xylenol orange hydroperoxide absorbance; further: on the % scale 0 is the no-effect control and ±100 the full control effect
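Purified human 12hLO (150 nM final) in 25 mM Hepes, 0.01% Triton X-100, pH 7.0 was preincubated 15 min at room temperature with compound. Then 40 uM arachidonic acid was added, 30 min. Hydroperoxide was read by Fe-XO absorbance ratio 573/405 nm.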
HP1b binding inh: HTS for Inhibitors of HP1-beta Chromodomain Interactions with Methylated Histone Tails | AID 540317, 2011 | Potency, µM (titrated, usually from 114 µM), for the others: top-dose activity change, negative = inhibition, most hits filed as inhibitors | AlphaScreen HP1-beta / biotin-H3K9me3 peptide binding | 390,000 compounds, 0.56% hits; further: nearly all actives have a fitted effect of over 70% in size
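AlphaScreen: HP1-beta (50 nM) preformed 30 min with biotin-H3(1-18)K9me3 peptide (50 nM) in PBS pH 7.4, 0.01% Tween-20. Compound added for 30 min at RT, then streptavidin donor/nickel chelate acceptor beads (10 ug/mL) for 30 min.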
PLK1 PBD block: qHTS for Inhibitors of PLK1-PDB (polo-like kinase 1 - polo-box domain): Primary Screen. Potency, µM, inactives show max response, negative = inhibition, actives largely listed as inhibitors. AID 720504, 2013. Serine/threonine-protein kinase PLK1 (Homo sapiens), P53350. Plk1 PBD binding of FITC phosphopeptide, fluorescence polarization. 360,000 compounds, 2.8% hits; further: series mostly up to about 57 µM; on the % scale 0 is the no-effect control and ±100 the full control effect; nearly all actives have a fitted effect of over 65% in size
Target sequence (P53350 whole entry, looked up, the tested form may be a part): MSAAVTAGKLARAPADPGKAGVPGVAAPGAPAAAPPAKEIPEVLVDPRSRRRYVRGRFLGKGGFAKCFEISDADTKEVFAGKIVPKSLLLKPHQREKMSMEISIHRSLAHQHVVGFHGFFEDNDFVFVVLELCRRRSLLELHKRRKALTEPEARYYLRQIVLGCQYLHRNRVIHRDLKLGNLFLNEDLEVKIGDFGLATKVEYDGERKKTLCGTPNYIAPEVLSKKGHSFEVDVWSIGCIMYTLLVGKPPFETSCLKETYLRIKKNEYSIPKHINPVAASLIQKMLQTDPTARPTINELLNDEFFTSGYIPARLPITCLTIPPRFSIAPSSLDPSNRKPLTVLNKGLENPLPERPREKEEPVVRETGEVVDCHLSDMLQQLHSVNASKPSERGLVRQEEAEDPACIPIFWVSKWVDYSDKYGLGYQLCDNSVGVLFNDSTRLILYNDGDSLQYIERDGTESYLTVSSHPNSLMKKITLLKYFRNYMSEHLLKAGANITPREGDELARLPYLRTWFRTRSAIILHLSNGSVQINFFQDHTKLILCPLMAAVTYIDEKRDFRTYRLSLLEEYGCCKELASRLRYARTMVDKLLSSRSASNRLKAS
An asterisk follows results filed as active; ? = inconclusive; / = no result shown; ! = not active in a repeat; [ ] = dose if it differs, or a comment. The call rests on the fitted dose curve; in most records, active means well fitted curve in the direction sought with a large enough effect; inconclusive means small, poorly fitted or top-dose-only effect, or another doubt; inactive means no such curve, though single readings can be large; an effect the other way counts as inactive or inconclusive. Potency means the concentration at half of the fitted maximal effect.

SMILES | G9a inh | JMJD2A Tudor inh | BAZ2B inh | 12-LOX inh | HP1b binding inh | PLK1 PBD block
Cc1ccc(NC(=O)CN(C)C(=O)c2ccc(S(=O)(=O)Nc3ccc(Cl)cc3)cc2)cc1 | / | / | / | 7.9µM* | / | /
Cc1sc(NC(=O)COc2cccc(-n3cnnn3)c2)c(C#N)c1C | -6% | -22% | -6% | -21% | 4% | -12%
CCCCC(C)(O)C/C=C/[C@H]1[C@H](O)CC(=O)[C@@H]1CCCCCCC(=O)O (stereo partly drawn) | 23%[59 µM] | / | / | 0%[12.5 µM] | / | /
COc1ccc2cc(C(N)=O)c(=Nc3ccccc3)oc2c1 | 20%[59 µM] | -17% | -5% | -22% | 4% | -8%
Cc1ccc(NC(=O)N/C=C/c2ccco2)cc1C | 32µM* | ? | -33% | 28µM* | 7% | 4%
CC(C)(C)c1ccc(C(=O)C2CCCN(C(=O)CN3CCCC3=O)C2)cc1 (stereo not drawn) | -36% | -30% | 1% | 0% | 14% | -13%
COc1cccc(CC(NC(C)=O)C(=O)NC2CCN(c3c4c(nc5ncnn35)CCC4)CC2)c1OC (stereo not drawn) | 36% | / | -6% | / | / | /
Cc1cc2ccccn2c1C(=O)c1ccncc1 | -45% | -15% | 5% | 0% | 17% | -8%
NC(=O)COc1ccccc1 | 25%[59 µM] | 6% | 1% | 0% | 68% | -3%
CCN1C(=O)[C@H]2[C@@H](c3ccc(-c4cccc(Cl)c4)c(OC)c3)N3CCC[C@@]3(C(=O)OC)[C@H]2C1=O | / | -30% | / | 50µM* | 13% | -10%
CCOC(=O)c1c(C)[nH]c(N=Nc2ccccc2Cl)c1C | -119%[59 µM] | 16µM* | 8.9µM* | -1% | ? | 0%
COc1cc(CNCCNC(=O)c2nonc2N)ccc1OCc1ccc(Cl)nc1 | ? | ? | -10% | -12% | 9% | 30µM*
Nc1c(C(=O)O)sc2nc(-c3ccc(F)cc3)cc(-c3ccccc3)c12 | ? | -23% | -16% | -26% | 59% | 30µM*
CCOc1ccccc1C(=O)N1CCN(C2CCN(C)C2=O)CC1 (stereo not drawn) | / | / | / | 1% | / | /
COc1nc(C)nc2c1sc1nc3c(cc12)COC(C)(C)C3 | 22%[12.7 µM] | -16%[11.4 µM] | -2% | 14% | -13% | 27µM*
CN(C)CCNCCCOc1ccccc1-c1ccccc1 | 8.9µM* | / | 40µM* | / | / | /
CCCCOC(=O)CSc1nc2c(c(=O)[nH]c(=O)n2C)n1C/C=C(\C)Cl | 16µM* | 0% | 8% | ? | -9% | ?
Cc1ccc(S(=O)(=O)/N=C2\C=C(NS(=O)(=O)c3ccccc3)C(=O)c3ccccc32)cc1 | / | 32µM* | / | ? | ? | 15µM*
CCOc1ccc(S(=O)(=O)Nc2ccccc2C(=O)NCc2ccco2)cc1 | 50µM* | -31% | ? | -15% | 9% | -15%
O=C1C=C(c2ccc3cc[nH]c3c2)C[C@@H](c2ccc3c(c2)OCO3)C1 | -4%[0.501 µM] | 56µM* | 50µM* | / | ? | ?
Cc1ccc2nc(CCc3ccc(N)cc3)[nH]c2c1 | 35µM* | ? | ? | 0% | -2% | 0%
O=C(CCl)Nc1sccc1C(=O)c1ccccc1 | / | -20% | / | -14% | 7% | -20%
Cc1ccc(S(=O)(=O)n2nc(-c3ccco3)nc2NCc2ccccc2Cl)cc1 | ? | -26% | -20% | -27% | -7% | /
O=C(c1nn2c(C(F)(F)F)cc(-c3ccco3)nc2c1Br)N1CCCc2ccccc21 | 18µM* | -13%[57.1 µM] | 2% | ? | 1% | -5%
Cc1ccc(-c2nnc(Nc3ccc(CC(N)=O)cc3)c3ccccc23)cc1S(=O)(=O)NCC1CCCO1 (stereo not drawn) | -24% | -13% | -9% | -29% | 7% | 2%
SMILES | G9a inh | JMJD2A Tudor inh | BAZ2B inh | 12-LOX inh | HP1b binding inh | PLK1 PBD block
COCCSc1ccccc1C(=O)Nc1cc(C)ccn1 | -22% | 3% | 5% | -3% | 32% | -9%
CCCc1n(CC(O)COCc2ccccc2)c2ccccc2[n+]1C (stereo not drawn) | ? | -1% | -31% | ? | 28% | -1%
Nc1ccc(Oc2ccc(Br)cc2)cc1 | -10%[59 µM] | ? | 40µM* | -1% | ? | -17%
CCC(C)NC(=O)C1c2ccccc2C(=O)N(c2ccc(OC)cc2)C1c1ccc(OC)cc1 (stereo not drawn) | 2%[59 µM] | 20µM* | 3% | -6% | -9% | 24µM*
Cc1nn(-c2ccccc2)c(OC(=O)C(C)C)c1Sc1ccccc1 | 1.6µM* | ? | -7% | ? | 12% | /
CC(=O)c1ccc(N(C(=O)Cn2nnc3ccccc32)C(C(=O)NC2CCCCC2)c2cn(C)nc2C)cc1 (stereo not drawn) | 3%[59 µM] | 3% | 0% | 1% | 21% | -13%
O=C(N/N=C\c1ccc([N+](=O)[O-])s1)C1COc2ccccc2O1 (stereo not drawn) | 13% | ? | -38% | -24% | -3% | -1%
Cc1ccc(NC(=S)N(Cc2cccs2)Cc2cc3cc(C)cc(C)c3[nH]c2=O)cc1 | -6%[59 µM] | -20% | 5% | ? | 20% | -1%
COc1ccc(Cn2c(=S)[nH]c3ccccc32)cc1 | 1.8µM* | -23% | -30% | 45µM* | 33% | -7%
CS(=O)(=O)Nc1ccc([N+](=O)[O-])cc1Oc1ccccc1 | 32µM*! | -16% | -26% | ? | 43% | -7%
O=C(Nc1ccc(CN2CCOCC2)cc1)c1ccc(-c2cccc(Cl)c2)o1 | 18µM* | -34% | ? | -19% | -13% | -6%
COC(=O)C1CCN(C(=O)CSc2ccccc2)CC1 | -9%[59 µM] | -16% | 5% | 12% | 31% | 21µM*
O=C(CNC(=O)c1cccs1)N/N=C/c1c[nH]c2ccccc12 | 1% | ? | -11% | 5% | 8% | 19µM*
CC1(C)Cc2c(ccc3ccccc23)/C(=C/C#N)N1 | 50µM* | ? | -12% | 40µM* | -11% | -12%
O=c1c2c(nc3c(-c4ccc(Cl)cc4)c[nH]n13)CCC2 | 56µM* | -5%[11.4 µM] | -1% | -47% | ? | ?
